Results on 21 compounds are retold here after PubChem BioAssay (NCI).

Compounds without any hit were thinned out: in the full panel of roughly 79,000, 15% have a hit. Unmarked numbers belong to inactive results. Calls of active or inactive are those of the source. No stated cut-off is given here; in the data, active means growth inhibition above about 70%; inactive means the rest.

Assay [1] in a line: NCI Yeast Anticancer Drug Screen. Data for the rad50 strain (AID 155).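 Further: 0% = growth of vehicle-only cultures of the same strain.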 The settings on record: S. cerevisiae rad50 strain growth inhibition; at 50.0 µM; stronger effect = higher value. In a few lines:
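Growth of the mutant yeast was measured after compound exposure and referenced to vehicle-treated cultures.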

The nature of assay [2]: NCI Yeast Anticancer Drug Screen. Data for the mec2-1 strain (AID 157). The conditions noted are these: S. cerevisiae mec2-1 strain, at 50.0 µM, stronger effect = higher value. The essentials:
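Compounds were applied to mec2-1 yeast cells. Their growth was then compared with that of vehicle-treated cultures to give growth inhibition.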

A short description of assay [3]: NCI Yeast Anticancer Drug Screen. Data for the sgs1 mgt1 strain (AID 161).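 Further: 0% = growth of cultures given vehicle only.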 The settings on record: S. cerevisiae sgs1 mgt1 strain, at 50.0 µM, stronger effect = higher value. In a few lines:
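Compounds are added to genetically altered yeast, and growth is compared with cultures given vehicle alone to give percent inhibition.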

The nature of assay [4]: NCI Yeast Anticancer Drug Screen. Data for the cln2 rad14 strain (AID 165).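 Further: 0% = growth equal to vehicle treated cultures.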 The conditions noted are these: S. cerevisiae cln2 rad14 strain, at 50.0 µM, stronger effect = higher value. The essentials:
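Strain: cln2 rad14 yeast, altered in cell cycle control and DNA damage repair. Read-out: growth inhibition vs vehicle.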

Assay [5] in a line: NCI Yeast Anticancer Drug Screen. Data for the bub3 strain (AID 167). The conditions noted are these: S. cerevisiae bub3 mutant strain, at 50.0 µM, stronger effect = higher value. In a few lines:
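Whole-cell yeast assay. The mutant strain was incubated with compounds, and growth inhibition was determined by comparison with vehicle-treated cells.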

Assay [6] in a line: NCI Yeast Anticancer Drug Screen. Data for the mlh1 rad18 strain (AID 175). The settings on record: S. cerevisiae mlh1 rad18 strain growth inhibition; at 50.0 µM; stronger effect = higher value. The essentials:
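A repair-deficient yeast strain is exposed to test compound, and growth is scored relative to vehicle-treated controls.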

For the compound `O=C(Nc1ccc(S(=O)(=O)NC2CCCCC2)cc1)OC1CCCCCC1`, the growth inhibition is 2.6% in assay [1]; -1.25% in assay [2]; 7.75% in assay [3]; 4.35% in assay [4]; -1.95% in assay [5]; -0.85% in assay [6].
With `CCCCCCCCC(=O)Nc1nc2nc[nH]c2c(=O)[nH]1`, the growth inhibition in assay [1] was -9.65%; in assay [2], -33.2%; in assay [3] it was -15.3%; in assay [4], -30.1%; in assay [5], -14.3%; in assay [6], -5.45%.
Take `CCN=C(N(CC)CC)N(CC)CC`: the growth inhibition in assay [1] is -12.1%; in assay [2], 10.2%; in assay [3], 2.95%; in assay [4], -24.4%; in assay [5], 62.7%; in assay [6] it was 4.3%.
As for `Cc1cc(=O)n2c3c(cccc13)CCC2`, the growth inhibition is 26.3% in assay [1]; -1.5% in assay [2]; -3.15% in assay [3]; 7.15% in assay [4]; 3.9% in assay [5]; 11.9% in assay [6].
On to `O=C(Nc1ccc(S(=O)(=O)/N=c2\ncccn2C(=O)C(C(F)(F)F)C(F)(F)F)cc1)C(C(F)(F)F)C(F)(F)F`, for which the growth inhibition was -5% in assay [1]; 11.9% in assay [2]; -0.65% in assay [3]; 22.2% in assay [4]; 28.4% in assay [5]; -26.8% in assay [6].
With `CCCCCCC(=O)OC[n+]1ccc2c(C)c3[nH]c4ccc(OC)cc4c3c(C)c2c1`, the growth inhibition in assay [1] is 87% (active); in assay [2], 91.2% (active); in assay [3] it was 89.8% (active); in assay [4], 88.7% (active); in assay [5], 86% (active); in assay [6], 91.1% (active).
For the compound `CC(C)(O)C12CC3CC(CC(C3)C1)C2`, the growth inhibition in assay [1] was 18.4%; in assay [2], -6.15%; in assay [3], 8.35%; in assay [4], -38.2%; in assay [5], 5.25%; in assay [6] it was 0.2%.
For `CS(=O)(=O)N1CCCN(S(C)(=O)=O)COC1`, the growth inhibition was 6.2% in assay [1]; -6.65% in assay [2]; -8.75% in assay [3]; -2.45% in assay [4]; 13.4% in assay [5]; -0.35% in assay [6].
Turning to `CC(=O)C(C(c1ccccc1)N1CCOCC1)N1CCOCC1` (stereo unspecified), the growth inhibition is 12.1% in assay [1]; -0.8% in assay [2]; -24% in assay [3]; 1.15% in assay [4]; -23.2% in assay [5]; 6.25% in assay [6].
For `CC1(C)CNCC2(C)OCCCOC3(C)CNCC(C)(C)NC(=O)C(C)(CNCC(C)(C)NC3=O)OCCCOC(C)(CNCC(C)(C)NC2=O)C(=O)N1`, the growth inhibition is -22.6% in assay [1]; -21.1% in assay [2]; -24.4% in assay [3]; 16.1% in assay [4]; -3.05% in assay [5]; -21.7% in assay [6].
With `COc1ccc(OC)c2c(=O)cc(C)oc12`, the growth inhibition is -15.7% in assay [1]; -7.8% in assay [2]; -16.3% in assay [3]; -3.4% in assay [4]; -7.65% in assay [5]; -10.4% in assay [6].
For `COc1ccc(NS(=O)c2ccccc2OC)cc1` (stereo unspecified), the growth inhibition in assay [1] is 2.7%; in assay [2], 4.5%; in assay [3] it was 14.3%; in assay [4], -18.9%; in assay [5], 8.05%; in assay [6] it was 5.5%.
For the compound `O=C1C=C(Nc2ccccc2C(=O)c2ccccc2)c2ccccc2C1=O`, the growth inhibition in assay [1] was 18.9%; in assay [2] it was -30.4%; in assay [3], 6.65%; in assay [4] it was 4.9%; in assay [5] it was 14.8%; in assay [6], 2.4%.
`Cc1[nH]ccc(=O)c1OC(=O)C12CC3CC(CC(C3)C1)C2`: the growth inhibition in assay [1] was 15.8%; in assay [2] it was 16.6%; in assay [3], 36%; in assay [4], 19.2%; in assay [5] it was 2.7%; in assay [6] it was 23%.
Consider `Cc1nn(-c2ccccc2)nc1C(=O)Nc1ccc2[nH]ncc2c1`, for which the growth inhibition in assay [1] was -39.2%; in assay [2] it was -48.1%; in assay [3], -8.95%; in assay [4] it was -15.8%; in assay [5] it was -22.9%; in assay [6], -24.6%.
On to `CCS(=O)O`, for which the growth inhibition in assay [1] is -21.2%; in assay [2], 15.9%; in assay [3] it was 1.3%; in assay [4], -4.25%; in assay [5], -6.8%; in assay [6], -8.9%.
As to `COc1ccc2nc(NC(=O)C(=O)C(C)C(=O)c3ccc(Cl)cc3)sc2c1` (stereo unspecified), the growth inhibition in assay [1] is -10.1%; in assay [2] it was 4.85%; in assay [3] it was -8.65%; in assay [4], -5.9%; in assay [5], -2.55%; in assay [6], -0.25%.
As for `CCCCCC(CCCC)OC(=O)Nc1ccccc1` (stereo unspecified), the growth inhibition was -4.35% in assay [1]; 7.85% in assay [2]; 10% in assay [3]; -7% in assay [4]; -1.15% in assay [5]; 4.6% in assay [6].
On to `COc1ccc(C)cc1Sc1ccc(C)cc1[N+](=O)[O-]`, for which the growth inhibition in assay [1] was -6.2%; in assay [2] it was -6.7%; in assay [3] it was -3.2%; in assay [4], -27.5%; in assay [5], 10%; in assay [6], -22.9%.
For the compound `CCC1(CC)C(=O)N(C(=O)c2cc(OC)c(OC)c(OC)c2)N(C(=O)c2cc(OC)c(OC)c(OC)c2)C1=O`, the growth inhibition in assay [1] was 13.2%; in assay [2], -0.1%; in assay [3], -2.2%; in assay [4], -11%; in assay [5], 6.75%; in assay [6] it was 14.8%.
With `C/C=C/c1ccc2oc(-c3ccc(OC4OC(C)C(O)C(O)C4O)cc3)c(C)c2c1` (stereo unspecified), the growth inhibition is 98.9% (active) in assay [1]; 99% (active) in assay [2]; 99.2% (active) in assay [3]; 98.7% (active) in assay [4]; 98.5% (active) in assay [5]; 51.9% in assay [6].
